In the supplement of paper PMC6555819:

How the values were obtained:
Test in all cases: PBM binding z-score (relative to random genomic background probes); higher = stronger binding; sequences stand for … in GC…GCGATTGACAGCGTAGAATGAAGG
[1] = system: FXR:RXRa (NR concentration 270 nM, RXRa partner concentration 90 nM)
Method in brief: (§1)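 The probes on custom Agilent 4×180K protein-binding microarrays were double-stranded, with 34-nt variable regions bearing direct-repeat seeds, single-nucleotide variants, half-site ablations and random human genomic background sequences. Incubation lasted 1 h with ligand-free nuclear receptor dimers in PBS pH 7.4, 2% milk, 0.02% Triton X-100, 1 mM DTT, 0.2 mg/mL BSA and 0.4 mg/ml salmon testes DNA. Antibodies against each partner (one per run) detected bound dimers, and fluorescence scans were regression-normalized. Binding z-scores take the random background probes as reference.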

[2] = system: LXRa:RXRa (NR concentration 270 nM, RXRa partner concentration 90 nM)
Method in brief: as §1

[3] = system: LXRa homodimer (NR concentration 270 nM)
Method in brief: as §1

[4] = system: LXRb:RXRa (NR concentration 270 nM, RXRa partner concentration 90 nM)
Method in brief: as §1

[5] = system: LXRb homodimer (NR concentration 270 nM)
Method in brief: as §1

[6] = system: PPARa:RXRa (NR concentration 270 nM, RXRa partner concentration 90 nM)
Method in brief: as §1

[7] = system: PPARg:RXRa (NR concentration 180 nM, RXRa partner concentration 90 nM)
Method in brief: as §1

[8] = system: PPARg:RXRa 270nM:90nM, anti-RXR (NR concentration 270 nM, RXRa partner concentration 90 nM)
Method in brief: as §1

[9] = system: PPARg:RXRa 30nM:10nM, anti-RXR (NR concentration 30 nM, RXRa partner concentration 10 nM)
Method in brief: as §1

[10] = system: PPARg:RXRa 90nM:30nM, anti-RXR (NR concentration 90 nM, RXRa partner concentration 30 nM)
Method in brief: as §1

[11] = system: PPARg:RXRa DBDmut IVT, anti-RXR (DBD mutation: RXRa K156A/R161A, NR concentration 270 nM, RXRa partner concentration 90 nM)
Method in brief: as §1

[12] = system: PPARg:RXRa IVT, anti-PPARg (NR concentration 270 nM, RXRa partner concentration 90 nM)
Method in brief: as §1

[13] = system: PPARg DBDmut:RXRa IVT, anti-PPARg (DBD mutation: PPARg1 K132A/R137A, NR concentration 270 nM, RXRa partner concentration 90 nM)
Method in brief: as §1

[14] = system: PPARg DBDmut IVT, anti-PPARg (DBD mutation: PPARg1 K132A/R137A, NR concentration 270 nM)
Method in brief: as §1

[15] = system: PPARg homodimer (NR concentration 180 nM)
Method in brief: as §1

[16] = system: PXR:RXRa (NR concentration 270 nM, RXRa partner concentration 90 nM)
Method in brief: as §1

[17] = system: PXR homodimer (NR concentration 270 nM)
Method in brief: as §1

[18] = system: RARa:RXR (NR concentration 270 nM, RXRa partner concentration 90 nM)
Method in brief: as §1

[19] = system: RARa homodimer (NR concentration 270 nM)
Method in brief: as §1

[20] = system: RARb:RXRa (NR concentration 270 nM, RXRa partner concentration 90 nM)
Method in brief: as §1

Row | Sequence | PBM binding z-score [1] | PBM binding z-score [2] | PBM binding z-score [3] | PBM binding z-score [4] | PBM binding z-score [5] | PBM binding z-score [6] | PBM binding z-score [7] | PBM binding z-score [8] | PBM binding z-score [9] | PBM binding z-score [10] | PBM binding z-score [11] | PBM binding z-score [12] | PBM binding z-score [13] | PBM binding z-score [14] | PBM binding z-score [15] | PBM binding z-score [16] | PBM binding z-score [17] | PBM binding z-score [18] | PBM binding z-score [19] | PBM binding z-score [20]
1 | ATCGAAAGGTCGTGAGGTGAGTATACAGAAAGGC | 5.57 | 4.25 | 0.175 | 3.13 | 0.435 | 4.95 | 4.06 | 4.39 | 1.92 | 3.28 | -0.0528 | 2.47 | 1.08 | 1.25 | 2.77 | 3.39 | 0.278 | 4.21 | 0.287 | 4.02
2 | CGTCAAAGTTCAACTAAGGTAACGTACAGCACGC | 7.43 | 6.41 | 4.76 | 4.34 | 2.05 | 5.25 | 5.21 | 5.62 | 2.85 | 4.59 | 0.621 | 2.54 | 0.979 | 0.528 | 3.88 | 5.9 | 4.77 | 4.72 | 2.23 | 5.42
3 | CAAACTGGGTCACCGGAAGGTCAAAGTCCGCATG | 5.54 | 5.51 | 3.33 | 5 | 0.871 | 5.73 | 9.06 | 7.43 | 4.95 | 7.29 | 8.13 | 8.83 | 1.41 | 0.892 | 6.19 | 5.57 | 1.27 | 6.73 | 0.623 | 4.9
4 | CCCACTGGGGCAGAAAGGTTACCATACCATCCGG | 0.135 | 0.483 | -0.148 | 0.675 | -0.892 | 2.12 | 2.04 | 2.59 | 0.549 | 2.22 | 2.2 | 3.8 | -0.946 | -0.994 | 1.02 | 0.703 | -0.212 | 1.59 | -0.0999 | 1.86
5 | TAGCCTAAGTCAGATCGGGCCAGTATACGCTATA | 0.0829 | -0.914 | -0.748 | -0.879 | -0.805 | -0.43 | 0.157 | -0.628 | -0.321 | -0.556 | -0.799 | -0.632 | -0.42 | -0.19 | -0.984 | -0.436 | -0.363 | -0.593 | -0.92 | -0.258
6 | GCTTGCAGGCCATTTGGGTCACTCAATGACGGGC | 0.139 | 0.261 | -0.325 | 0.146 | -0.138 | 1.74 | 0.845 | 0.922 | 0.00542 | 0.391 | 3.07 | 3.01 | -0.212 | -0.514 | 0.237 | 0.662 | 0.0952 | 1.09 | -0.792 | 1.76
7 | ATCTCTAGTTAACCAAGTTCAGTGAATGCCGAAC | 0.219 | 1.08 | 1.32 | 0.741 | 0.807 | 0.492 | -0.088 | 0.244 | 0.153 | 0.13 | -0.131 | 0.461 | 0.59 | 1.22 | 1 | 2.1 | 3 | 0.723 | 1.21 | 0.932
8 | TCTAGTTGGTCAAAGGTCACACTCTCGAAATGCG | 5.93 | 5.66 | 3.78 | 5.32 | 1.9 | 6.47 | 11.1 | 9.87 | 10.5 | 10.6 | 3.65 | 6.05 | 1.12 | 1.37 | 5.48 | 5.85 | 1.74 | 7.41 | 3.43 | 4.92
9 | TCTCTTAGTTGAAGGGCAACCGACGAGTCCGTTT | 0.776 | 1.01 | 0.193 | 0.945 | 0.697 | 1.06 | -0.252 | 2.02 | 3.7 | 3.13 | 2.62 | 0.645 | 0.259 | 0.537 | 0.739 | 0.86 | 0.261 | 0.472 | 0.622 | 1.63
10 | TCTATGAGTTGATTAGGGCAACCGAAACAGCGGA | 0.319 | 0.351 | -0.0686 | 0.151 | -0.328 | 1.07 | 0.39 | 1.31 | 2.32 | 1.65 | 1.35 | 1.19 | -0.00987 | -0.582 | -0.0125 | 0.279 | -0.195 | 0.487 | -0.0986 | 0.711
11 | TCATATCGGTAAACAGGTGAAAGTCCGTAAGTTA | 0.957 | 0.857 | 0.341 | 0.799 | 0.0218 | 1.89 | 1.04 | 2.91 | 4.03 | 3.5 | 2.55 | 2.3 | 0.278 | 0.853 | 0.999 | 0.657 | 0.286 | 0.933 | 1.19 | 0.764
12 | CGTCCAAGGTCAGCAGATCAGTGAAAGCGACGTG | 5.09 | 3.1 | -0.179 | 2.21 | -0.172 | 3.95 | 2.5 | 2.9 | 0.511 | 1.51 | 2.68 | 2.66 | 0.547 | -0.498 | 2.2 | 2.49 | 0.4 | 3.08 | 0.548 | 5.02
13 | TCATATACGTAAAGGTGAAAGTCGAACGATATGA | 0.717 | 1.21 | -0.0647 | 1.44 | 0.339 | 2.63 | 1.64 | 2.52 | 3.86 | 3.15 | 1.6 | 1.61 | 1.06 | 2 | 0.594 | 1.1 | -0.24 | 1.55 | 0.587 | 2.04
